Experimental data reported in PubChem BioAssay (EPA / NIEHS).
“And” between values parts separate entries of the source, which are not always exact repeats. Equal entries are not always repeated. The source holds several records for some structures; these can differ, active in one and inactive in another. The source made the active and inactive calls. How the source made its calls: active means hit-call score of the fitted dose curve at least 0.9, where 1 is the maximum; inactive means score below 0.9.

Tests used:
[1] = read-out: Monocyte Chemoattractant Protein-1 (MCP1), CCL2 (gene 6347); assay: BSK_LPS_MCP1: BioMAP Diversity Plus: LPS Assay for Monocyte Chemoattractant Protein-1 (MCP1) Biomarker Activity (AID 2283081); settings: primary human HUVEC with PBMC; actives raise or lower the signal
Summary of the method: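 ELISA read-out of MCP-1 after 24 h chemical dosing of a human umbilical vein endothelial cell/peripheral blood mononuclear cell co-culture stimulated with LPS. Gain or loss of signal fitted relative to DMSO controls.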

[2] = BSK_LPS_PGE2: BioMAP Diversity Plus: LPS Assay for Prostaglandin E2 (PGE2) Biomarker Activity (AID 2283082); settings: primary human HUVEC with PBMC; actives raise or lower the signal;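 on AC50: secreted prostaglandin E2 measured by ELISA in LPS-stimulated co-culture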
Summary of the method: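 Endpoint derived from bidirectional curve fitting versus DMSO of ELISA-measured PGE2 in LPS-stimulated human primary vascular co-culture (HUVEC with PBMC) harvested at 24 h.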

[3] = read-out: Macrophage colony-stimulating factor (MCSF), CSF1 (gene 1435); assay: BSK_LPS_MCSF: BioMAP Diversity Plus: LPS Assay for Macrophage colony-stimulating factor (MCSF) Biomarker Activity (AID 2283083); settings: primary human HUVEC with PBMC; actives raise or lower the signal
Summary of the method: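 HUVEC + PBMC co-culture (human primary), 24 h post-dose; M-CSF by ELISA; gain/loss of signal fitted bidirectionally vs DMSO baseline.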

[4] = read-out: Tissue Factor, F3 (gene 2152); assay: BSK_LPS_TissueFactor: BioMAP Diversity Plus: LPS Assay for Tissue Factor Biomarker Activity (AID 2283084); settings: primary human HUVEC with PBMC; actives raise or lower the signal
Summary of the method: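 HUVEC/PBMC co-culture, LPS-activated; CD142 ELISA read 24 h post-dose; bidirectional curve fit vs DMSO negative control.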

[5] = read-out: Tumor necrosis factor (Homo sapiens) (UniProt P01375); assay: BSK_LPS_TNFa: BioMAP Diversity Plus: LPS Assay for Tumour Necrosis Factor alpha (TNFa) Biomarker Activity (AID 2283085); settings: primary human HUVEC with PBMC; actives raise or lower the signal
Summary of the method: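 Primary human vascular co-culture of HUVEC and PBMC; TNFa ELISA 24 h after treatment, analysed as increase or decrease relative to DMSO control.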

[6] = read-out: Vascular cell adhesion molecule 1 (VCAM1), VCAM1 (gene 7412); assay: BSK_LPS_VCAM1: BioMAP Diversity Plus: LPS Assay for Vascular cell adhesion molecule 1 (VCAM1) Biomarker Activity (AID 2283086); settings: primary human HUVEC with PBMC; actives raise or lower the signal
Summary of the method: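 Primary human vascular co-culture (umbilical vein endothelium plus PBMC) stimulated with LPS received chemical; 24 h later VCAM-1 was read by ELISA. Overt cytotoxicity was assessed by sulforhodamine B staining of parallel cultures at the same time point.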

CD38, CD38 (gene 952) = assay: BSK_SAg_CD38: BioMAP Diversity Plus: SAg Assay for CD38 Biomarker Activity (AID 2283087); settings: primary human HUVEC with PBMC; actives raise or lower the signal
Summary of the method: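 Fluorescence ELISA of cell-surface CD38 served as the read-out, with either increase or decrease fitted against DMSO controls. Cells were a human umbilical vein endothelium plus PBMC co-culture under SEB/TSST-1 stimulation, measured 24 h after dosing.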

CD40, CD40 (gene 958) = assay: BSK_SAg_CD40: BioMAP Diversity Plus: SAg Assay for CD40 Biomarker Activity (AID 2283088); settings: primary human HUVEC with PBMC; actives raise or lower the signal
Summary of the method: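 HUVEC/PBMC co-culture, 24 h post-dose; CD40 by ELISA, fluorescence intensity; bidirectional fit vs DMSO negative control.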

CD69, CD69 (gene 969) = assay: BSK_SAg_CD69: BioMAP Diversity Plus: SAg Assay for CD69 Biomarker Activity (AID 2283089); settings: primary human HUVEC with PBMC; actives raise or lower the signal;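 on AC50: cell surface CD69 protein quantified by ELISA with fluorescence detection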
Summary of the method: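 Values derive from bidirectional fitting relative to DMSO vehicle. Cells: umbilical vein endothelium plus peripheral blood mononuclear cells, treated 24 h before fluorescent ELISA for CD69.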

[7] = read-out: Monocyte Chemoattractant Protein-1 (MCP1), CCL2 (gene 6347); assay: BSK_SAg_MCP1: BioMAP Diversity Plus: SAg Assay for Monocyte Chemoattractant Protein-1 (MCP1) Biomarker Activity (AID 2283090); settings: primary human HUVEC with PBMC; actives raise or lower the signal
Summary of the method: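 MCP-1 levels in the endothelial–PBMC SAg co-culture were quantified by ELISA at 24 h post-dosing; both increases and decreases versus DMSO scored. Cytotoxicity monitored by SRB total protein in parallel cultures.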

[8] = read-out: E-selectin (Homo sapiens) (UniProt P16581); assay: BSK_SAg_Eselectin: BioMAP Diversity Plus: SAg Assay for Eselectin Biomarker Activity (AID 2283091); settings: primary human HUVEC with PBMC; actives raise or lower the signal
Summary of the method: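 E-selectin ELISA readout at 24 h post-dosing in human umbilical vein endothelial cell/PBMC co-culture; gain or loss of signal fitted relative to DMSO baseline.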

[9] = read-out: Monokine induced gamma interferon (MIG), CXCL9 (gene 4283); assay: BSK_SAg_MIG: BioMAP Diversity Plus: SAg Assay for Monokine induced gamma interferon (MIG) Biomarker Activity (AID 2283092); settings: primary human HUVEC with PBMC; actives raise or lower the signal
Summary of the method: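 Values reflect bidirectional fitting of ELISA-measured MIG against DMSO vehicle, taken 24 h after dosing of a co-culture of human umbilical vein endothelial cells and peripheral blood mononuclear cells.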

[10] = BSK_SAg_PBMCCytotoxicity: PBMC Cytotoxicity Assessment in the BioMAP Diversity Plus: SAg Assay (AID 2283093); settings: primary human HUVEC with PBMC;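 further: PBMC viability measured as Alamar Blue reduction fluorescence at 546/580 nm; fitted both ways against DMSO so a hit may be loss or gain of signal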;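 on AC50: PBMC superantigen activated with SEB plus TSST-1 one hour after compound addition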
Summary of the method: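 HUVEC/PBMC co-culture; PBMC exposed to chemical 1 h before SEB and TSST-1 activation (20 ng/mL each), incubated 90 h, then Alamar Blue 6 h, fluorescence 546/580 nm. Bidirectional fit versus DMSO baseline.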

[11] = read-out: Interleukin-8 (IL8), CXCL8 (gene 3576); assay: BSK_SAg_IL8: BioMAP Diversity Plus: SAg Assay for Interleukin-8 (IL8) Biomarker Activity (AID 2283094); settings: primary human HUVEC with PBMC; actives raise or lower the signal
Summary of the method: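 In this co-culture of human umbilical vein endothelium with peripheral blood mononuclear cells, IL-8 is assayed by ELISA at 24 h. DMSO serves as baseline for bidirectional curve fitting.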

[12] = BSK_SAg_Proliferation: Cell Proliferation Assessment in the BioMAP Diversity Plus: SAg Assay (AID 2283095); settings: primary human HUVEC with PBMC;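 further: relative cell number as total protein by SRB absorbance in sub-confluent culture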
Summary of the method: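 Readout is SRB-stained protein (560 nm) in a primary human HUVEC and PBMC co-culture; sub-confluent cultures are read at 96 h. Activity is fitted bidirectionally using DMSO as baseline.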

[13] = BSK_SAg_SRB: Viability Assessment in the BioMAP Diversity Plus: SAg Assay (AID 2283096); settings: primary human HUVEC with PBMC;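 further: cells read one day after compound addition; hits may be either gain or loss of signal compared with DMSO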
Summary of the method: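 Human umbilical vein endothelial cells co-cultured with PBMC, read 24 h after compound dosing. Total protein measured by sulforhodamine B staining (0.1% SRB after 10% TCA fixation, absorbance 560 nm); bidirectional fit versus DMSO baseline.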

Measured: AC50

Chain of E-selectin (Homo sapiens) (P16581 whole entry, looked up): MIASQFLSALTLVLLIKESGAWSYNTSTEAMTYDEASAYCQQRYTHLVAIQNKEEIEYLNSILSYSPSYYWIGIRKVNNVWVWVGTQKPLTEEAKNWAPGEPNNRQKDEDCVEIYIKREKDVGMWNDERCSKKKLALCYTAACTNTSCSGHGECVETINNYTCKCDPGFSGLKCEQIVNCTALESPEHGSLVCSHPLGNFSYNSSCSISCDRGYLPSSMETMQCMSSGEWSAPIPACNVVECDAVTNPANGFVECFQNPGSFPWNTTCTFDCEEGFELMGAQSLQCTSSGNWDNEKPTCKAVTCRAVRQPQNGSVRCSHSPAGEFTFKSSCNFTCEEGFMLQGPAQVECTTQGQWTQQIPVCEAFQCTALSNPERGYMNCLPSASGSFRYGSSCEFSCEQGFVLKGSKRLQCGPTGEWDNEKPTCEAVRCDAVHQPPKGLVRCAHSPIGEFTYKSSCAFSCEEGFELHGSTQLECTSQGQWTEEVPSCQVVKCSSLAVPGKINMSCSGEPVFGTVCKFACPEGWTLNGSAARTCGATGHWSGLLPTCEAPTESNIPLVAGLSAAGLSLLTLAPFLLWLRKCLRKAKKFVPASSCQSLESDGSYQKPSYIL
Chain of Tumor necrosis factor (Homo sapiens) (P01375 whole entry, looked up): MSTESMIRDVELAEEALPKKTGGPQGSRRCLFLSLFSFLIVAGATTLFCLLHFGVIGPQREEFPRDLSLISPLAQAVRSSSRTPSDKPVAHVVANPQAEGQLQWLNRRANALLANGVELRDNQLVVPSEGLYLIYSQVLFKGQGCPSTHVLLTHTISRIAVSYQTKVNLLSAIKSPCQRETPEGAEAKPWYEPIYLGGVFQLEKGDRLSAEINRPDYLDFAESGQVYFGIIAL

O=C(O)C(F)(F)C(F)(F)OC(F)(F)F
inactive: all assays above

CO[Si](OC)(c1ccccc1)c1ccccc1
active: [10] 33.8 µM | [12] 20 µM
inactive: all other assays above

OCC(F)(F)C(F)(F)C(F)(F)C(F)(F)C(F)(F)C(F)F
not listed: [10]
inactive: all other assays above

O=C(O)C(F)(F)C(F)(F)C(F)(F)C(F)(F)C(F)(F)C(F)(F)C(F)(F)C(F)(F)C(F)(F)C(F)(F)C(F)(F)C(F)(F)F
active: [3] 20.4 µM and 21.6 µM | CD40, CD40 (gene 958) 21.1 µM and 16.7 µM
not listed: [10] | [11]
inactive: all other assays above

FC(F)(F)C(F)(F)C(F)(F)C(F)(F)C(F)(F)C(F)(F)CC1CO1 (stereo unspecified)
not listed: [10] | [11]
inactive: all other assays above

NC(=O)C(F)(F)C(F)(F)C(F)(F)C(F)(F)F
active: [12] 30 µM
inactive: [1] | [2] | [3] | [4] | [5] | [6] | CD38, CD38 (gene 952) | CD40, CD40 (gene 958) | CD69, CD69 (gene 969) | [7] | [8] | [9] | [10] | [12] | [13]

OCC(F)(F)C(F)(F)C(F)(F)F
not listed: [10] | [11]
inactive: all other assays above

O=C(O)C(F)(F)C(F)(F)C(F)(F)F
inactive: all assays above

O=C(O)C(F)(F)C(F)(F)F
not listed: [10]
inactive: all other assays above

CCO[Si](CCC(F)(F)C(F)(F)C(F)(F)C(F)(F)C(F)(F)C(F)(F)F)(OCC)OCC
not listed: [10]
inactive: all other assays above

O=C(O)C=C(C(F)(F)F)C(F)(F)F
active: [3] 8.27 µM | [6] 10.5 µM and 10.2 µM | CD40, CD40 (gene 958) 40.3 µM | CD69, CD69 (gene 969) 22.8 µM and 30 µM | [7] 18.8 µM | [8] 26.8 µM and 22.9 µM | [11] 30 µM and 20 µM | [12] 43 µM and 27.2 µM
inactive: [1] | [2] | [3] | [4] | [5] | CD38, CD38 (gene 952) | CD40, CD40 (gene 958) | [7] | [9] | [13]

CC(C)(C)C(=O)CC(=O)C(F)(F)C(F)(F)C(F)(F)F
inactive: [1] | [2] | [3] | [4] | [5] | [6] | CD38, CD38 (gene 952) | CD40, CD40 (gene 958) | CD69, CD69 (gene 969) | [7] | [8] | [9] | [11] | [12] | [13]
active: [2] 30 µM | [8] 41.1 µM
